Inconclusive results are not listed. Calls of active or inactive are those of the source. Unless noted, calls come from the whole dose curve; as a rule, active = well fitted curve in the direction sought with a large enough effect; inconclusive = small, poorly fitted or top-dose-only effect, or another doubt; inactive = no such curve, though single readings can be large; an effect the other way counts as inactive or inconclusive.
Key:
Furin (Homo sapiens) = Furin (Homo sapiens) (UniProt P09958); assay: Furin counterscreen qHTS for Zika virus inhibitors (AID 1347149); note: nearly all actives have a fitted effect of over 70% in size; note: potency is the fitted concentration of half-maximal effect;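 for activity change, negative = inhibition: purified recombinant full-length human furin enzyme at 5 nM; fluorescence gain from furin cutting a BOC-RVRR-AMC peptide substrate over 15 min; top concentration of the series differs between compounds; plate controls were no-inhibitor control for no effect and no-enzyme control for full effect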
Summary of the method: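 Counterscreen measures cleavage of 2 microM BOC-RVRR-AMC, below its ~15 microM Km, by 5 nM full-length human furin at pH 7.0 after a 15-min compound preincubation. Inhibition derives from the 15-min fluorescence increase at 37C.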

[1] = test system: Zika virus NS2B-NS3 protease (linked construct); assay: Confirmatory screen NINDS AMC qHTS for Zika virus inhibitors (AID 1347152); note: nearly all actives have a fitted effect of over 70% in size; note: potency is the fitted concentration of half-maximal effect;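 for activity change, negative = inhibition: AMC fluorescence gain from cleaved Bz-Nle-KRR-AMC substrate over 15 min; top concentration of the series differs between compounds; 0% = no-inhibitor control and -100% = no-enzyme control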
Summary of the method: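 Purified NS2B-NS3 protease with NS2B hydrophilic domain linked to NS3 protease domain by flexible linker, 1 nM final in 10 mM Tris-HCl pH 8.0, 0.01% Tween 20. Compounds preincubated 15 min, room temperature; Bz-Nle-KRR-AMC 10 microM (Km 18.3 µM); 15-min fluorescence change, 4-parameter Hill fit.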

[2] = test system: Zika virus NS2B-NS3 protease (unlinked complex); assay: Confirmatory screen GU AMC qHTS for Zika virus inhibitors (AID 1347153); note: nearly all actives have a fitted effect of over 70% in size;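 for Potency: enzyme at 25 nM with substrate at 10 µM below its Km of 18.3 µM; potency is the fitted concentration of half-maximal effect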
Summary of the method: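 Fluorescence change (ex 340/em 450 nm) over 15 min, ~20% substrate conversion, normalized to no-inhibitor and no-enzyme controls, then Hill-fitted. Unlinked protease at 25 nM; AMC peptide 10 µM.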

[3] = Vero cells viability qHTS for Zika virus inhibitors (AID 1347167); note: % is set by controls: 0 for no effect and ±100 for the full control effect
Summary of the method: (§1)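 To flag cytotoxic protease inhibitors, viability is measured by ATP-dependent luminescence (CellTiter Glo) after cells attached overnight receive compound for 24 to 48 hours in DMEM with 4% FBS.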

[4] = HepG2 cells viability qHTS for Zika virus inhibitors (AID 1347168); note: % is set by controls: 0 for no effect and ±100 for the full control effect
Summary of the method: as §1

[5] = Tertiary RLuc qRT-PCR qHTS assay for Zika virus inhibitors (AID 1347169); note: nearly all actives have a fitted effect of over 55% in size; note: potency is the fitted concentration of half-maximal effect; for activity change, negative = inhibition: top concentration of the series differs between compounds; % is set by controls: 0 for no effect and ±100 for the full control effect
Summary of the method: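 Vero cells (1,000 per well) plated overnight at 37 degrees C, treated with compound in DMSO, then infected with recombinant ZIKV-RLuc (Cambodian) at MOI 1-2 for 48-72 hrs. Live-cell Renilla luciferase substrate added; luminescence read after 1-1.5 hrs.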

[6] = Primary qHTS for small molecule stabilizers of the endoplasmic reticulum resident proteome: Secreted ER Calcium Modulated Protein (SERCaMP) assay (AID 1508630); note: % is set by controls: 0 for no effect and ±100 for the full control effect
Summary of the method: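 The SH-SY5Y reporter protocol was run at 3 concentrations up to 38.3 uM (primary) or 11 concentrations (follow-up): 16 h compound, 100 nM thapsigargin for 4 h, then extracellular luciferase luminescence.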

[7] = test system: Zika virus NS2B-NS3 protease (linked construct); assay: 384 well plate NINDS Rhodamine confirmatory qHTS for Zika virus inhibitors (AID 1347164);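 note: fluorescence from protease cleavage of Ac-LKRR-rhodamine 110 substrate; nearly all actives have a fitted effect of over 65% in size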; note: potency is the fitted concentration of half-maximal effect;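 for activity change, negative = inhibition: top concentration of the series differs between compounds; plate controls were no-inhibitor control for no effect and no-enzyme control for full effect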
Summary of the method: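 Linked protease at a final 5 nM, 30 nM or 60 nM was preincubated ~15 min with compounds, then given 10 microM Ac-LKRR-Rhodamine 110. Fluorescence (ex 485/em 538 nm) after 25 min in the dark at room temperature.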

[8] = ZIKV-mCherry secondary qHTS for Zika virus inhibitors (AID 1347158); note: top concentration of the series differs between compounds
Summary of the method: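 Read-out is percent infection: mCherry-positive Vero cells (nuclear-proximal intensity >450 RFU, 3 SD above negative controls) counted by high-content imaging of Hoechst-stained, PFA-fixed wells after 48-72 h with ZIKV-mCherry at MOI 1 and compound.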

[9] = test system: Zika virus NS2B-NS3 protease (unlinked); assay: Optimization of GU AMC qHTS for Zika virus inhibitors: Unlinked NS2B-NS3 protease assay (AID 1347151);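 note: 0% = no-inhibitor control and -100% = no-enzyme control; nearly all actives have a fitted effect of over 80% in size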
Summary of the method: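 Noncovalent complex of NS2B hydrophilic domain and NS3 protease domain, 25 nM final, in 10 mM Tris-HCl pH 8.0, 0.01% Tween 20. AMC fluorescence change over 15 min at room temperature was fitted to a 4-parameter Hill equation.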

[10] = test system: Zika virus NS2B-NS3 protease (linked); assay: 384 well plate NINDS AMC confirmatory qHTS for Zika virus inhibitors (AID 1347163);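 note: linked protease at 5 30 or 60 nM final depending on run; fluorescence of AMC released from Ac-VKTGKR-AMC peptide cleaved by the protease; top concentration of the series differs between compounds; 0% = no-inhibitor control and -100% = no-enzyme control; nearly all actives have a fitted effect of over 50% in size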
Summary of the method: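 Enzyme (5, 30 or 60 nM final) first met test compounds for ~15 min. The AMC-tagged peptide Ac-VKTGKR-AMC followed at 30 microM. Fluorescence was then recorded at 25 min and scaled against no-enzyme and no-inhibitor wells.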

[11] = target: Cytochrome P450 3A4 (Homo sapiens) (UniProt P08684); assay: qHTS Assay for Inhibitors and Substrates of Cytochrome P450 3A4 (AID 884); note: % is set by controls: 0 for no effect and ±100 for the full control effect; nearly all actives have a fitted effect of over 50% in size
Summary of the method: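 Luminescent readout of luciferin produced by CYP3A4 (20 nM) dealkylation of Luciferin-PPXE, 25 uM (its KM). NADPH-driven reaction ran 60 min at RT after 10 min compound preincubation; data scaled to 57 uM ketoconazole as 100% inhibition.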

[12] = Confirmation and Secondary Assay for Modulators of Hemoglobin Beta Chain Splicing at IVS2 654 locus (AID 910);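 note: per-well total GFP intensity by laser scanning cytometry after 2-day treatment; % of control where 0% means no effect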
Summary of the method: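 HeLa cells stably carrying EGFP interrupted by mutant beta-globin IVS2-654 intron (CMV-driven) were treated with compound for 2 days at 37C; corrected splicing was scored as total peak GFP intensity per well (488 nm excitation, 500-520 nm emission).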

[13] = Confirmation and Secondary Assay for Modulators of Hemoglobin Beta Chain Splicing at IVS2 705 locus (AID 930);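 note: HeLa cells stably expressing the EGFP-705 splicing reporter; GFP fluorescence per well restored by corrected splicing of the IVS2-705 intron in EGFP; % of control where 0% means no effect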
Summary of the method: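 Assay measures total GFP intensity per well in HeLa EGFP-705 cells after 2 days with compound; mis-splicing normally truncates EGFP, so fluorescence indicates corrected splicing.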

[14] = qHTS Assay for Lipid Storage Modulators (AID 1519; calls by dose curve); conditions: Drosophila S3 cells, BODIPY lipid droplet/cell ratio, laser cytometry, cells loaded with oleic acid
Summary of the method: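 Cells seeded at 5,000 per well were treated with compounds over a concentration series and loaded with oleic acid (400 uM, as added). Lipid droplet fluorescence (488 nm excitation, 500-530 nm channel) was read by laser-scanning cytometry and normalized to 20 uM Triacsin C.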

Sequence of Furin (Homo sapiens) (P09958 whole entry, looked up): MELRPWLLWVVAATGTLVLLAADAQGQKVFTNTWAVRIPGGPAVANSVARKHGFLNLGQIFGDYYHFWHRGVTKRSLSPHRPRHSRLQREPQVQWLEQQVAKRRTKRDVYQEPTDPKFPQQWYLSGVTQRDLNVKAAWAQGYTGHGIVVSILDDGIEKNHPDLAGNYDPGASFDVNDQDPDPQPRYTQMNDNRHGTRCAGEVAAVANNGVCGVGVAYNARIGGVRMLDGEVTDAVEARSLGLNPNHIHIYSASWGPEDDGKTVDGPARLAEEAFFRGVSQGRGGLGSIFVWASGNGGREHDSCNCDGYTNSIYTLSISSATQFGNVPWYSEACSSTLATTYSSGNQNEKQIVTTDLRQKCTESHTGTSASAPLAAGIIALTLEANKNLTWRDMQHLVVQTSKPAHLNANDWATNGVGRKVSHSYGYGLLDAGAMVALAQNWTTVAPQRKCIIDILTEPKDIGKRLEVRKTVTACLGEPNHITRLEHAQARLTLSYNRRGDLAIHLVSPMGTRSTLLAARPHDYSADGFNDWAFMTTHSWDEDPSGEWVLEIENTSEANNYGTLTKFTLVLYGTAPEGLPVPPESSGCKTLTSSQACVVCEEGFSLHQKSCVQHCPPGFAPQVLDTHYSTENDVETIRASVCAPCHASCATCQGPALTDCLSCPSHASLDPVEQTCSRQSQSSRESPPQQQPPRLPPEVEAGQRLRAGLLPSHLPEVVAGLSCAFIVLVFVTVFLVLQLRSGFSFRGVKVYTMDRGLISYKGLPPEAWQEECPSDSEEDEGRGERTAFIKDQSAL
Sequence of Cytochrome P450 3A4 (Homo sapiens) (P08684 whole entry, looked up): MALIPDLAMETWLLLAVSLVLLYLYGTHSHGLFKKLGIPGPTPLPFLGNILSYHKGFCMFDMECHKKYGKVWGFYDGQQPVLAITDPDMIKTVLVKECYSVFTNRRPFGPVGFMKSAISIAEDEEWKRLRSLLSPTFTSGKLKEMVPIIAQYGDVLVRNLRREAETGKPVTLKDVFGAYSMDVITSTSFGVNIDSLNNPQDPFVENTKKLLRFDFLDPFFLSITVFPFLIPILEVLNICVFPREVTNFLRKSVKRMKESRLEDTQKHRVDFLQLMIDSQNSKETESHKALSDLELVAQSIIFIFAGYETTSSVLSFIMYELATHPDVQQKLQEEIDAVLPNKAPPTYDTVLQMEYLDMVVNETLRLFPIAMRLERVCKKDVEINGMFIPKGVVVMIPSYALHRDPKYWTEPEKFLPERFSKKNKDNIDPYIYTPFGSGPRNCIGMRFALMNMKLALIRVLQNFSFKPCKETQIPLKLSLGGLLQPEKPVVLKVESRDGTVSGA

COc1ccccc1N1CCN(CCn2c(=O)c3c(c4ccccc4n3C)n(C)c2=O)CC1
active: Potency (Furin (Homo sapiens)) 24.1 µM | Potency [1] 27.1 µM | Potency [2] 24.1 µM
inactive: Potency [3] | Potency [4] | Potency [5] | Potency [6]

O=C(O)COc1ccc(-c2nccc3c2C(=O)N(Cc2ccccc2)CC(COc2cccc(C(F)(F)F)c2)O3)cc1 (configuration not stated)
inactive: Potency (Furin (Homo sapiens))
active: Potency [1] 55.5 µM | Potency [2] 44.1 µM | Potency [7] 35.5 µM

O=[S+]([O-])([O-])c1ccc2c(c1)cc([S+](=O)([O-])[O-])c1nn(-c3ccc(/C=C/c4ccc(-n5nc6c([S+](=O)([O-])[O-])cc7cc([S+](=O)([O-])[O-])ccc7c6n5)cc4[S+](=O)([O-])[O-])c([S+](=O)([O-])[O-])c3)nc12
active: Potency [1] 49.4 µM | Potency [2] 49.4 µM | Potency [7] 11.2 µM | Potency [5] 6.58 µM
inactive: Potency (Furin (Homo sapiens)) | Potency [8]

N#C/C(=C\c1ccc(Br)cc1)c1nc(-c2cc3cc(Br)ccc3oc2=O)cs1
inactive: Potency (Furin (Homo sapiens)) | Potency [1] | Potency [2] | Potency [5]

CCOc1ccc(C2C(=O)N(C3CCCCC3)CC(=O)N2Cc2ccc(F)cc2)cc1OC (configuration not stated)
active: Potency [5] 8.29 µM
inactive: Potency (Furin (Homo sapiens)) | Potency [9] | Potency [3] | Potency [4]

Nc1ncnc2c1ncn2[C@@H]1O[C@H](CSCC[C@H](N)C(=O)O)[C@@H](O)[C@H]1O
inactive: Potency (Furin (Homo sapiens)) | Potency [9] | Potency [8] | Potency [10] | Potency [7] | Potency [3] | Potency [4] | Potency [5]

O=C(O)c1ccc(-c2ccc(C(F)(F)F)cc2)cc1
inactive: Potency (Furin (Homo sapiens)) | Potency [1] | Potency [2] | Potency [5]

O=C(O)COc1ccc(-c2nccc3c2C(=O)N(Cc2cccc(C(F)(F)F)c2)CC(COc2cccnc2)O3)cc1 (configuration not stated)
inactive: Potency (Furin (Homo sapiens)) | Potency [1] | Potency [2]

O=C(O)c1ccc(-c2ccc(OC(F)(F)F)cc2)cc1
inactive: Potency (Furin (Homo sapiens)) | Potency [1] | Potency [2] | Potency [5]

N#Cc1ccccc1S(=O)(=O)N[C@H]1CO[C@H]2[C@@H]1OC[C@H]2OC(=O)Nc1ccc(Oc2ccccc2)cc1
inactive: Potency (Furin (Homo sapiens)) | Potency [1] | Potency [2]
active: Potency [5] 7.39 µM

CN(Cc1cnc2nc(N)nc(N)c2n1)c1ccc(C(=O)NC(CCC(=O)O)C(=O)O)cc1 (configuration not stated)
inactive: Potency [11] | outcome [12] | outcome [13] | activity change, negative = inhibition ([14]; at 57.5 µM (top of the series)) 6.64% | Potency [1] | Potency [2] | Potency [3] | Potency [4] | Potency [5] | Potency [6]
7.14%: max response ([14]; measured here: cell count channel max response)
16%: max response ([14]; measured here: lipid channel max response)
active: Potency (Furin (Homo sapiens)) 21.5 µM

O=C(O)c1cccc(-c2cc(C(F)(F)F)ccc2Cl)c1
inactive: Potency (Furin (Homo sapiens)) | Potency [1] | Potency [2] | Potency [8] | Potency [5]

From PubChem BioAssay (NCATS)
